From PubChem BioAssay AID463173 (ICCB-Longwood Screening Facility, Harvard Medical School, 2010) come the findings set out here.

The whole screen tested about 52,000 compounds, of which about 4,300 (8.3%) were called active. No stated cut-off is given here; in the data, active means survival mostly below about 52% (no sharp cut-off); inactive means mostly above about 56%. What follows is part of a selection rich in actives, with near analogues and random picks from the rest.

The test concerns DeltatarO mutant. Description: S. aureus survival, RN4220 and DeltatarO strains – OD600, teichoic acid synthesis inhibitors, primary screen (AID 463173). Conditions: S. aureus RN4220 wild type/DeltatarO growth, OD600, 18 h, hits give low values, screened at 18.75 µg/mL (by protocol).
Consider `O=C(NC1CC(=O)N(c2ccccc2)C1)c1ccc(S(=O)(=O)N2CCCC2)cc1` (centres undefined), for which the survival is 128% (inactive).

For `COc1ccc(C(=O)NCC(c2cccnc2)N2CCN(c3ccccc3OC)CC2)cc1` (centres undefined), the survival is 77% (inactive). With `CC(NC(=O)CN(c1ccc(Cl)cc1Cl)S(=O)(=O)c1ccccc1)c1ccccc1` (centres undefined), the survival is 37% (active). Consider `CCc1nnc(NC(=O)c2ccc(S(=O)(=O)N3CCc4ccccc4C3)cc2)s1`, for which the survival is 83% (inactive).

With `COc1cc2ccccc2cc1C(=O)Nc1ccc2oc(-c3ccc(F)cc3Cl)nc2c1`, the survival is 59% (inactive).

In the case of `O=C(COc1ccccc1)Nc1sc2c(c1C(=O)Nc1ccccc1)CCCCC2`, the survival is 85% (inactive).

With `Cc1ccc2onc(CC(=O)Nc3cccc(C(F)(F)F)c3)c2c1`, the survival was 54% (inactive). As for `CCN1CC=C2C(C#N)=C(N)C(C#N)(C#N)C(c3ccc(OC)c4ccccc34)C2C1` (centres undefined), the survival was 108% (inactive). Next, `CCc1ccc(CNC(=O)c2cnc3sc(N4CCCCC4)nn3c2=O)cc1`: 99% (inactive); `O=C(NC1CCCCC1)N(Cc1nc2ccccc2c(=O)[nH]1)C1CCCC1`: 85% (inactive); `O=c1c(NCCc2ccc(Cl)cc2)nccn1-c1ccccc1`: 55% (inactive).

Turning to `CC1=C(C(=O)Nc2ccccc2)C(c2ccncc2)n2nc(SCc3ccccc3Cl)nc2N1` (centres undefined), the survival was 74% (inactive). Take `Cc1ccc2nc(COc3ccccc3NC(=O)c3ccccc3F)cc(=O)n2c1`: the survival is 85% (inactive). Consider `O=C(COc1ccc(F)cc1)NCc1ccc2c(c1)CCN2C(=O)c1ccccc1`, for which the survival was 81% (inactive). As for `CCCOc1ccc(CC2C(=O)Nc3ccc(Br)cc32)cc1` (centres undefined), the survival is 0% (active).

`Cc1ccc(CNC(=O)c2sc3nc4n(c(=O)c3c2C)CCCCC4)cc1`: the survival was 53% (active). As for `COc1ccc(C2=CC(c3ccccc3Cl)n3nc(-c4ccc(C)cc4)nc3N2)cc1` (centres undefined), the survival is 91% (inactive). As for `Cc1cc(C)n(-c2nc3ccccc3nc2Nc2ccc(Cl)c(C(=O)OC(C)C)c2)n1`, the survival was 99% (inactive). In the case of `CCc1ccc(CSc2nc(-c3ccccc3F)nc3c2Cc2c(CO)cnc(C)c2O3)cc1`, the survival was 61% (inactive). Next, `COc1ccc(CCNC(=O)c2c(O)nc3c(C)cccn3c2=O)cc1OC`: 91% (inactive). As to `Cc1ccc(NC(=O)Nc2nc3c(s2)CCCCCC3)cc1C`, the survival is 69% (inactive). Turning to `c1ccc(Nc2c(-c3ccccc3)nc3ncccn23)cc1`, the survival is 81% (inactive). In the case of `CC(C)(C)C1CCc2c(sc(NC(=O)c3ccccc3F)c2C(=O)N2CCCCC2)C1` (centres undefined), the survival was -5% (active). With `COc1ccc(CNCCC(c2ccccc2)c2ccc3c(c2)OCO3)cc1` (centres undefined), the survival is -14% (active). Take `COc1cc(OC)c(N(C)C(=O)Cn2ncc3c([nH]c4ccccc43)c2=O)cc1Cl`: the survival was 91% (inactive). Turning to `Cc1cc(Nc2ccc(F)cc2)nc(-n2nc(C)cc2C)n1`, the survival is 70% (inactive).

Turning to `COc1ccc(OC)c(-c2noc(N3CCN(c4cccc(C(F)(F)F)c4)CC3)n2)c1`, the survival is 124% (inactive).

With `Cc1cc(C)c(S(=O)(=O)NCC(c2ccc(N(C)C)cc2)N2CCOCC2)c(C)c1` (centres undefined), the survival is 69% (inactive). For `O=C(NCc1ccccc1)c1ccc(NC(=O)c2nsc3ccccc23)cc1` the value was 61% (inactive).

Consider `CCc1ccccc1NC(=O)Cn1c(=O)n(Cc2ccc(OC)cc2)c(=O)c2oc3ccccc3c21`, for which the survival was 70% (inactive). For the compound `O=C(Cn1cc(S(=O)(=O)Cc2ccccc2F)c2ccccc21)NCc1ccccc1`, the survival is 87% (inactive). Next, `Cc1cc(C)c2c(=O)cc(C(=O)NCCc3ccc(S(N)(=O)=O)cc3)oc2c1`: 61% (inactive).

Turning to `CC1Oc2ccccc2N(CC(=O)NCC2CCCO2)C1=O` (centres undefined), the survival is 83% (inactive). As for `CCCOc1ccc(-c2nc(N3CCC(C)CC3)c3ccccc3n2)cc1`, the survival is -1% (active). On to `O=c1[nH]c(C2CCCNC2)nc2c1nnn2Cc1ccccc1` (centres undefined), for which the survival was 98% (inactive). `N#Cc1c2c(c(-c3ccccc3)[nH]c1=S)CCCC2`: the survival is 91% (inactive). Next, `CCOC(=O)c1c(NC(=O)c2nc(SCC)ncc2Cl)sc2c1CCCC2`: 91% (inactive). For the compound `Cc1ccc(NS(=O)(=O)c2c(C(=O)N3CCC(C)CC3)c(C)n(C)c2C)cc1Cl`, the survival was 126% (inactive). On to `CCOCCc1nn2c(=O)cc(COC(=O)c3ccccc3NC(=O)CC(C)C)nc2s1`, for which the survival is 89% (inactive). With `CCc1ccccc1NC(=O)Nc1cc(C(=O)NCc2ccc(C)cc2)ccc1N1CCCC1`, the survival is 113% (inactive). Turning to `COc1ccc(S(=O)(=O)Nc2cc3c(cc2NCc2ccccc2)n(C)c(=O)n3C)cc1`, the survival is 69% (inactive). For `O=C(CSc1ncc(-c2ccccc2)[nH]1)Nc1cccc(O)c1` the value was 89% (inactive); for `Brc1cccc(-c2cnn3c(-c4ccccc4)cc(-c4ccccc4)nc23)c1`, 74% (inactive). For `COC(=O)c1ccc(NC(=O)CSc2nnc3c4ccccc4n(C(C)C)c3n2)cc1` the value was 52% (inactive); for `COc1cccc(C(=O)N2c3ccc(C)cc3C(C)(c3ccccc3)CC2(C)C)c1` (centres undefined), -5% (active). On to `CCOC(=O)c1cnc2ccc(OC)cc2c1Nc1ccc(OCc2ccccc2Cl)cc1`, for which the survival was 8% (active). `Cc1ccc(-c2cc3c(N4CCN(c5cc(C)ccc5C)CC4)nccn3n2)cc1`: the survival is 68% (inactive). As to `Cc1ccc(CNC(=O)Cn2c(=O)n(Cc3ccc(F)cc3)c(=O)c3sc4ccccc4c32)cc1`, the survival was 92% (inactive). Turning to `O=C(NCC1CCCO1)C1CCCN1C(=O)Nc1ccc(Cl)cc1` (centres undefined), the survival was 84% (inactive).

Take `Cc1ccc(CSc2nc3ccncc3n2Cc2nc(-c3ccc(Cl)cc3)oc2C)cc1`: the survival was 63% (inactive). Take `CCN(CC)CCCNC(=O)CSc1nc2nc(C)c(Cc3ccccc3C)c(C)n2n1`: the survival is 75% (inactive). Take `CCCS(=O)(=O)NCCc1sc2nc(-c3ccc(Cl)cc3)nn2c1C`: the survival is 70% (inactive). Next, `Cc1cccc(NC(=O)C2CCCN(c3nnc(-n4c(C)ccc4C)s3)C2)c1C` (centres undefined): 75% (inactive). On to `CCOC(=O)c1ccc(N2C(=O)c3n[nH]c(C)c3C2c2cccc(Br)c2)cc1` (centres undefined), for which the survival was 8% (active). As for `N#C/C(=C\c1ccc(F)cc1)C(=O)NCC1CCCO1` (centres undefined), the survival is 68% (inactive). On to `O=C(/C=C/c1ccccc1)N1CCCC1=O`, for which the survival is 94% (inactive).

Consider `CCSc1ncc(Cl)c(C(=O)N2CCN(c3ccccc3OC)CC2)n1`, for which the survival is 76% (inactive). For the compound `Cc1cccc(-n2cc(-c3ccccc3)c3c(NC4CCCC4)ncnc32)c1`, the survival was 98% (inactive). For the compound `Cc1ccccc1Cn1c(CN2CCN(c3cc(Cl)ccc3C)CC2)nc2c1c(=O)[nH]c(=O)n2C`, the survival is 106% (inactive). Consider `CCn1cc(C(=O)O)c(=O)c2cc(F)c(N3CCN(C(=O)c4ccccc4F)CC3)cc21`, for which the survival was 3% (active). Consider `Cc1ccc(S(=O)(=O)N(CCO)Cc2ccccc2)cc1`, for which the survival is 87% (inactive). Take `CCOc1ccc(N(CC)C(=O)c2nn(-c3ccc(OC)cc3)c(=O)c3c2c2ccccc2n3C)cc1`: the survival was 82% (inactive). For `COc1cccc(CN(C(=O)c2oc3cc(C)ccc3c2C)C2CCS(=O)(=O)C2)c1` (centres undefined) the value was 57% (inactive). Turning to `COc1ccccc1C(=O)Nc1nnc(S(=O)(=O)N2CCN(c3ccc(F)cc3)CC2)s1`, the survival was 50% (inactive). On to `Cc1ccc(NS(=O)(=O)c2ccc3c(c2)CCCN3C(=O)C2CCC2)cc1Cl`, for which the survival was 107% (inactive). Turning to `N=c1n(CCO)c2ccccc2n1Cc1ccccc1F`, the survival is 47% (active).

In the case of `O=C(c1ccccc1F)N1c2nc(-c3ccco3)nn2C2(CCCCC2)[C@@H]2CCCC[C@@H]21`, the survival is 69% (inactive). Next, `COc1ccc(NC(=O)c2c(NCc3cccc(OC)c3)sc3c2CCCC3)cc1`: 86% (inactive); `Cc1c(Cl)cccc1Nc1nn2c(=O)c3ccc(C(=O)NCCc4ccccc4)cc3nc2s1`: 98% (inactive); `CCOC(=O)c1ccc(NC(=O)c2nn(C)c3c2COc2ccccc2-3)cc1`: 106% (inactive).

On to `CCN(CC)C(=O)Cn1c(=O)sc2ccccc21`, for which the survival was 85% (inactive). `COc1cccc(NC(=O)Cc2csc(COc3cccc(C)c3)n2)c1`: the survival is 72% (inactive).

For the compound `CCc1c(C)sc(NC(=O)C2c3ccccc3Oc3ccccc32)c1C(=O)OC(C)C`, the survival is 41% (active). In the case of `Cc1cc(C)c(NC(=O)CSc2nc3ccncc3[nH]2)c(C)c1`, the survival was 119% (inactive). Take `O=c1nc2sc3ccccc3n2c(=O)n1-c1ccc(Cl)c(Cl)c1`: the survival is 22% (active). As for `CCCCOc1ccccc1Cn1c(=O)sc2ccccc21`, the survival is -2% (active).

With `CCOc1ccc(-c2ccc(NS(=O)(=O)c3cc(C)ccc3OC)cc2)nn1`, the survival was 86% (inactive). With `Cc1cc(C)cc(NC(=O)c2sc3nc(-c4cc5ccccc5oc4=O)[nH]c(=O)c3c2C)c1`, the survival is 43% (active). Consider `Cc1ccc(CNC(=O)C(NS(=O)(=O)c2cccs2)C(C)C)cc1` (centres undefined), for which the survival was 61% (inactive).

For the compound `COc1ccc(-c2cc3ncc(C(=O)c4cc([N+](=O)[O-])ccc4O)cn3n2)cc1`, the survival was 33% (active). With `c1ccc2c(c1)nc1n2CCC1`, the survival was 96% (inactive). On to `CCOc1ccc(CNC(=O)c2ccc(-c3nc(CS(=O)(=O)c4ccccc4)c(C)o3)cc2)cc1`, for which the survival is 76% (inactive).

Turning to `COc1cccc(-c2nc(SCC(=O)Nc3ccc4c(c3)OCO4)c(-c3ccccc3)[nH]2)c1`, the survival is 31% (active). As for `Cc1nc2c(c(SCC(=O)Nc3ccccc3C(F)(F)F)n1)CCC2`, the survival is 60% (inactive).
